MOR-DOR ag: agonists of human mu-delta opioid receptor heterodimerization; P35372+P41143; 0.3% of 340,000 active; activation, % at 9.3 µM; cells, OPRM1-OPRD1 heterodimerization, luminescence; in the data active means activation above about 18%;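 further: 0% = vehicle-treated cells and 100% = reference agonist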
HTR5A inv ag: inverse agonist of human HTR5A in OPRM1-OPRD1 counter-screen. P47898. HTR5A cell line, luminescence, inverse agonism. inhibition, % at 9.3 µM. 0.083% of 340,000 active. AID 504634; in the data active means inhibition mostly above about 23%, no sharp cut-off; inactive means mostly below about 18%;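 further: 0% = cells with DMSO and 100% = no-cell wells with DMSO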
Target sequence (P47898 whole entry, looked up): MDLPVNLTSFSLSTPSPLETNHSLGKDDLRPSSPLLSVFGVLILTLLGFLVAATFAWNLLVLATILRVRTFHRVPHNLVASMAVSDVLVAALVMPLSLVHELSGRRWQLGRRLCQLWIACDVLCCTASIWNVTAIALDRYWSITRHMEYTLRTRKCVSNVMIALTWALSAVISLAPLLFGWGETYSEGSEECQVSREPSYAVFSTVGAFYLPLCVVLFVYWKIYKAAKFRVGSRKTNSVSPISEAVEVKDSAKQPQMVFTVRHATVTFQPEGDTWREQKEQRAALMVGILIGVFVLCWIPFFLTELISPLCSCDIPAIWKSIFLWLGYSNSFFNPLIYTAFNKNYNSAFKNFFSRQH
OPRM1-OPRD1 inv: inverse agonist of human OPRM1-OPRD1 heterodimerization; inhibition, % at 9.3 µM; 0.21% of 340,000 active; cell-based MOR-DOR heterodimer luminescence, inverse agonism; P35372+P41143; in the data active means inhibition above about 22%, passing the limit was not always enough;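 further: 0% = cells with DMSO and 100% = wells without cells with DMSO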
MsrA act: activates bovine MsrA enzyme; activation, % at 10.6 µM; purified bovine MsrA, absorbance read-out; 0.3% of 360,000 active; AID 602163; in the data active means activation above about 7.5%;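 further: 0% = vehicle and 100% = reference activator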
HTR5A ag: HTR5A agonism, opioid heterodimer counter-screen | HTR5A agonist assay, luminescence, cell-based | activation, % at 9.3 µM | 0.61% of 340,000 active; in the data active means activation mostly above about 9.5%, no sharp cut-off; inactive means mostly below about 7.6%;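 further: 0% = cells with vehicle only and 100% = reference agonist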
MsrA inh: bovine MsrA inhibition | purified bovine MsrA, absorbance read-out | inhibition, % at 15.5 µM | 0.75% of 360,000 active | AID 651718; in the data active means inhibition above about 4.5%;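 further: 0% = vehicle wells with enzyme and 100% = reference inhibitor wells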
MsrA activ conf: confirmation of bovine methionine sulfoxide reductase A activators; shares compounds with MsrA act; activation, % at 10.6 µM; 12% of 1,000 active; AID 602270; purified bovine MsrA, absorbance read-out; in the data active means activation above about 4%;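 further: enzyme coupled to thioredoxin and thioredoxin reductase with NADPH; 0% = vehicle wells and 100% = reference activator wells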
Numbers without * were called inactive; x = no result given. This is a sample that favours compounds with a hit; in the whole collection about 1.9% have one here.

SMILES	MOR-DOR ag	HTR5A inv ag	OPRM1-OPRD1 inv	MsrA act	HTR5A ag	MsrA inh	MsrA activ conf
C=CCN1[C@@H](C)[C@H](c2ccccc2)Oc2cccc(NCC(C)C)c2S1(=O)=O	x	x	x	x	x	0	x
Cc1ccc(S(=O)(=O)N2CC(CBr)=CCC2c2ccccc2)cc1 (stereo not given)	x	x	x	x	x	-1	x
CCCCC1CC2=C(C(=O)OC(C)(C)O2)C(c2ccc(F)cc2)O1 (stereo not given)	x	x	x	-1	x	0	x
COc1ccc(C(=O)NC(=S)Nc2ccc(S(=O)(=O)Nc3cc(C)on3)cc2)cc1OC	-4	-6	18	8.2*	2	-1	-1
Cc1ccc(N=Cc2ccc(N(C)C)cc2)cc1C	-3	-2	14	-6	1	3	x
Cn1c(=O)c2nc(SCCO)n(C)c2n(C)c1=O	-2	8	12	8.4*	-2	1	-3
C=CCn1c(COc2ccc(Cl)cc2)nnc1SCC(=O)NCC(=O)OCC	-2	8	12	8.2*	2	1	0
C[C@H](CO)N1C[C@H](C)[C@@H](CN(C)C(=O)Nc2ccc(-c3cccs3)cc2)OCc2cn(nn2)CCCC1=O	x	x	x	x	x	1	x
COC(=O)c1ccc(NC(=O)[C@H](C)NC(N)=O)cc1	-2	7	9	23*	-2	0	-1
C[C@H](CO)N1C[C@H](C)[C@@H](CN(C)Cc2ccccc2)OCCCC[C@H](C)Oc2ccc(N(C)C)cc2C1=O	x	x	x	8.7*	x	0	-3
CCn1c(SCC(=O)NC2=NCCS2)nnc1C(C)NC(=O)c1ccccc1Br (stereo not given)	-2	-27	12	-3	10	1	x
O=C(Nc1ccc2c(c1)OCCO2)Nc1ccc2c(c1)OCO2	-3	7	17	-3	-3	0	x
O=C(NC1CC1)c1ccc(NS(=O)(=O)c2ccc(F)cc2)cc1	-1	-31	3	11*	12	0	-1
COc1cc(SC)ccc1C(=O)OCC(=O)NC(=O)NC(C)C	-1	18	5	7.9*	-4	0	-3
CC(C)C[C@H](NC(=O)c1ccc(Cl)c(Cl)c1)C(=O)N1CCC[C@H]1C(=O)NCc1ccccc1	x	x	x	x	x	-1	x
COc1ccc2oc(C(=O)CCC(=O)O)c(N)c2c1	2	19	-9	-1	0	3	x
COC(=O)c1ccc2c(=O)n(Cc3ccc(C(=O)NCCCN4CCC(C)CC4)cc3)c(=S)[nH]c2c1	5	12	-22	-13	5	0	x
O=[N+]([O-])c1ccc(C=Nc2cccc3ccccc23)s1	5	5	-25	8.1*	-2	x	6.5*
COCc1[nH]nc2c1C(c1ccc(F)cc1)N(c1ccc(OC)cc1)C2=O (stereo not given)	x	x	x	x	x	0	x
CCCCn1nnnc1C(c1cc2ccccc2o1)N1CCN(C/C=C/c2ccccc2)CC1 (stereo not given)	x	x	x	1	x	0	x
Cc1ccccc1-c1noc(CCC(=O)NCc2ccco2)n1	-3	-9	17	12*	4	-1	-2
Cc1cc(NC(=O)C(C)C)ncc1NC(=O)Cc1ccccc1	-2	-7	13	9.6*	-6	0	-3
O=C(c1ccccc1)N(CCO)Cc1cc2cc3c(cc2[nH]c1=O)OCCO3	-1	-8	7	-4	0	1	x
O=C(COC(=O)c1ccc([N+](=O)[O-])s1)NNC(=O)c1ccccc1	3	-12	-12	22*	5	x	9.0*
CCOC(=O)N(C)c1c(CC)nc2c(OCCC3CCCCC3)cccn12	x	x	x	0	x	1	x
SMILES	MOR-DOR ag	HTR5A inv ag	OPRM1-OPRD1 inv	MsrA act	HTR5A ag	MsrA inh	MsrA activ conf
CCc1nnc(NC(=O)CSc2nc(C)c3c(c2C#N)CCCC3)s1	1	-13	-6	15*	0	x	-2
C/C(=N\Nc1nc(C)cc(C)n1)c1ccc(C)o1	x	x	x	0	x	2	x
CCc1cc2c(-c3ccccc3)cc(=O)oc2cc1OC(=O)c1cccs1	-2	8	8	11*	-3	2	-4
c1cncc(Oc2ccc(NCCc3c[nH]c4ccccc34)cc2)c1	x	x	x	x	x	-1	x
COc1ccc2ccccc2c1/C=N/NC(=O)c1cccc(C)c1	-1	-11	4	9.4*	0	2	-1
COc1ccc(C(C)=O)cc1CN1C(=O)C(C)N(c2ccc(C)cc2)C1=O (stereo not given)	-1	-3	6	9.0*	1	1	-3
C#CCN1CC(COc2ccccc2)Oc2cccc(Oc3ccc(SC)c(C)c3)c2S1(=O)=O (stereo not given)	x	x	x	x	x	1	x
Cc1cc(-c2ccccc2)nc(N/N=C/c2ccc(O)cc2)n1	0	-19	-2	-1	3	3	x
CCOc1ccc(S(=O)(=O)N(C)c2ccc(OCC(=O)N3CCOCC3)cc2)cc1	-2	18	12	-5	0	1	x
C=CCn1c(SCCN2CCCC2)nc2c([nH]c3ccccc32)c1=O	0	18	1	8.4*	-2	1	-1
Cc1nnc(N/N=C/c2cccc(C(F)(F)F)c2)n1N	5	-17	-23	13*	5	-1	1
COc1ccc(N2C(=O)c3n[nH]c(C)c3C2c2ccc(F)cc2)cc1 (stereo not given)	x	x	x	x	x	2	x
COC(=O)c1[nH]c2c(c1C)C(=O)CC(c1cc(OC)ccc1OC)C2 (stereo not given)	-4	-3	20	9.9*	1	-1	0
CC(C)c1ccc(NC(=S)NCc2cccs2)cc1	6	-1	-33	8.1*	0	1	-3
CCOC(=O)[C@]12CCCC=C1N(CCC1=CCCCC1)C(=O)[C@H](CC(=O)NCc1ccc(OC)c(OC)c1)C2	x	x	x	x	x	1	x
COc1ccccc1CNC(=O)C(CCSC)NC(=O)C1CCC(C)CC1 (stereo not given)	-2	3	10	9.0*	3	0	1
CCOC(=O)c1ccc(-n2ccnc2)c(NC(=O)c2ccc(Cl)cc2)c1	-1	17	6	8.1*	2	-1	1
CCOC(=O)C1=C(C)NC2=C(C(=O)CCC2)C1c1cccnc1 (stereo not given)	-1	-4	4	-3	2	2	x
C[C@H](O)[C@@H]1CN2CCc3ccc(-c4ccc5c(c4)OCO5)cc3[C@@H]2C[C@@H]1N(C)Cc1cc(Cl)cc(Cl)c1	x	x	x	x	x	0	x
CCCc1cc2c(O)ccc(O)c2c(=O)o1	x	x	x	x	x	0	x
Cc1cc(N2CCN(S(C)(=O)=O)C[C@H]2C)ccc1N1CCN(Cc2ccccc2)[C@H](C)C1	x	x	x	x	x	-1	x
O=C1NCCN(Cc2ccc(Cl)c(F)c2)C1CC(=O)N1CCCCO1 (stereo not given)	-1	23	9	8.6*	-2	-1	-2
N#C/C(=C\c1ccc(OCC(N)=O)cc1)C(=O)NC1CC1	-3	12	11	13*	4	3	-1
Cc1cc(N2CCN(C(=O)OC(C)(C)C)C[C@H]2C)ccc1Br	x	x	x	x	x	1	x
CC1CCCC(C)N1/N=C/c1cc(Br)cc(Br)c1O (stereo not given)	1	13	-4	9.2*	-4	0	3
O=C(CSCc1ccc(Cl)cc1)NN=C1CCCC1	1	-8	-6	8.1*	2	-1	-1

Compound activity as filed in PubChem BioAssay.
